IL1B secr inh: qHTS for Inhibitors of Inflammasome Signaling: IL-1-beta AlphaLISA Primary Screen; THP-1 LPS/ATP IL-1B secretion, AlphaLISA, 16 h; hits give low values; activity change, % at 57.5 µM; hit rate 4.7% among 360,000; AID 743279, 2014; in the data active = activity change below about -50%; inconclusive = mostly about -30% to -49%; note: % is set by controls: 0 for no effect and ±100 for the full control effect
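THP-1 cells pretreated 1 hr with compounds (up to 57.5 uM final), then stimulated with LPS (250 ng/mL final) plus ATP (1.25 mM final); secreted IL-1B measured by AlphaLISA after 16 hr, decreased signal indicating inhibition.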
DT40 TDP1 no CPT: qHTS for Inhibitors of human tyrosyl-DNA phosphodiesterase 1 (TDP1): qHTS in cells in absence of CPT; hit rate 15% among 420,000; Potency, µM (series often up to 46.2 µM), for inactives: at the top dose activity change, negative = growth inhibition, most hits filed as inhibitors; DT40 Tdp1-/- hTDP1 cells, no CPT, ATP luminescence, 48 h; note: potency is the fitted concentration of half-maximal effect; % is set by controls: 0 for no effect and ±100 for the full control effect; nearly all actives have a fitted effect of over 55% in size
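A cellular qHTS used chicken DT40 cells lacking endogenous Tdp1 but carrying stably transfected human TDP1. Compounds were applied without camptothecin, and cell growth kinetics were judged by ATP-dependent luminescence after ≥48 hr.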
DT40 TDP1 CPT: qHTS for Inhibitors of human tyrosyl-DNA phosphodiesterase 1 (TDP1): qHTS in cells in presence of CPT. Potency, µM (titrated, usually from 46.2 µM), for the others: at the highest dose activity change, negative = growth inhibition, actives largely listed as inhibitors. chicken DT40 Tdp1-/-;hTDP1 cells + 20 nM CPT, ATP luminescence, 48 h. hit rate 12% among 420,000; note: potency is the fitted concentration of half-maximal effect; % is set by controls: 0 for no effect and ±100 for the full control effect; nearly all actives have a fitted effect of over 55% in size
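Cell growth measured by CellTiter-Glo luminescence after a minimum 48 h, 37 C compound exposure with 20 nM CPT in Tdp1-knockout DT40 cells stably expressing hTDP1, seeded 400/well; qHTS titration format.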
S-ASM inh: Inhibitors of Secretory Acid Sphingomyelinase (S-ASM): qHTS; Sphingomyelin phosphodiesterase (Homo sapiens), P17405; placental ASM, HMU-PC fluorogenic substrate, 60 min; AID 504937, 2011; hit rate 0.006% among 340,000; Potency, µM (titrated, usually from 57.5 µM), for inactives: at the highest dose activity change, negative = inhibition, actives largely listed as inhibitors; note: potency is the fitted concentration of half-maximal effect
Target sequence (P17405 47-631 limits assumed): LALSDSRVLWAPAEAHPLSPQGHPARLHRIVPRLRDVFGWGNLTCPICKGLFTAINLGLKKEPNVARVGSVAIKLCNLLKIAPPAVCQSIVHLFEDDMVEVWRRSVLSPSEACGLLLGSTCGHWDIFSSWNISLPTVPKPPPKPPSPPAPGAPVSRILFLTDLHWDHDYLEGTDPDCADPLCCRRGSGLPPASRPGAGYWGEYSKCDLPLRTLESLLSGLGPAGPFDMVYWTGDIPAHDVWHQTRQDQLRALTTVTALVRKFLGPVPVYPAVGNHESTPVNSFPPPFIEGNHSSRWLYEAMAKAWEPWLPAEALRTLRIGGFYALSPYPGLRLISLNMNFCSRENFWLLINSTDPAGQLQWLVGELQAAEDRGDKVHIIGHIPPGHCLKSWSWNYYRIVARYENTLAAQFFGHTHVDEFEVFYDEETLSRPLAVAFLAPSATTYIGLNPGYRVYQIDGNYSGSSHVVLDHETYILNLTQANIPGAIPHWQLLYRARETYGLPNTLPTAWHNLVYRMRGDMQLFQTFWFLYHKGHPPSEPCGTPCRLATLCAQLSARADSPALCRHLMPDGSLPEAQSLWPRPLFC
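Fluorogenic HMU-PC substrate (9 uM final) is turned over by placental ASM in 60 min at 37 C after a 10 min compound preincubation. Reaction ended by alkaline stop (pH 10), with fluorescence read at 386/447 nm.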
HepG2 tox: qHTS for Inhibitors of TGF-b: Cytotox Counterscreen. AID 588856, 2011. hit rate 0.76% among 410,000. Potency, µM (doses to about 46.1 µM), for inactives: top-dose activity change, negative = cytotoxicity, usual class: cytotoxic. HepG2 CAGA-GFP viability, ATP luminescence, 18 h; note: potency is the fitted concentration of half-maximal effect
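CellTiter-Glo luminescence gave cytotoxicity after 18 hours at 37 degrees C. The cells were HepG2 CAGA-GFP in 1% FBS DMEM, stimulated with 500 pg/mL TGF-beta after compound addition. %Activity was normalised to no-cell wells (complete cell-killing) and DMSO (no toxicity), and curves were fitted and classified.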
TGFb SMAD3 inh: qHTS for Inhibitors of TGF-b | AID 588855, 2011 | hit rate 1.2% among 410,000 | HepG2 CAGA-GFP TGF-b/SMAD3 reporter, GFP fluorescence, 18 h; TGF-beta stimulated, 500 pg/mL final | Potency, µM (top dose mostly 46.1 µM), for the others: at the top dose activity, negative = inhibition, hits mostly inhibitors; note: potency is the fitted concentration of half-maximal effect; % is set by controls: 0 for no effect and ±100 for the full control effect; nearly all actives have a fitted effect of over 65% in size
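Per well, imaged GFP fluorescence of HEPG2 CAGA-GFP cells gives the signal; cells get compound, then TGF-beta (500 pg/mL final), 18 h at 37 degrees C; %Activity versus -TGF-beta and +DMSO controls.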
Numbers without * were called inactive; ? = inconclusive; · = no result shown; ! = not confirmed by another sample. Hits are enriched below; roughly 19% of the tested compounds scored in any of these assays. Unless noted, calls come from the whole dose curve; as a rule, active = well fitted curve in the direction sought with a large enough effect; inconclusive = small, poorly fitted or top-dose-only effect, or another doubt; inactive = no such curve, though single readings can be large; an effect the other way counts as inactive or inconclusive.

SMILES	IL1B secr inh	DT40 TDP1 no CPT	DT40 TDP1 CPT	S-ASM inh	HepG2 tox	TGFb SMAD3 inh
CCCCCCCCCCCn1nnnc1N	-2.3	2.4%	1.9%	-6.3%	2.4%	-14.0%
COC(=O)/C=C1\N/C(=N\c2nc(C)cc(C)n2)N(c2ccccc2)C1=O	-20.6	1.1%	1.6%	1.4%	-26.8%	1.0%
Fc1cccc(Nc2c3c(nc4ccccc24)CCC3)c1	?	25.9µM*	?	-0.2%	-19.4%	-26.5%
CCOC(=O)N1CCc2c(sc(NCc3sccc3C)c2C(=O)Nc2ccccc2OCC)C1	·	23.1µM*	?	·	-34.2%	?
CCC(=O)N1CCc2cc(Br)cc(S(=O)(=O)CCC(=O)NCc3ccc(Cl)cc3)c21	·	?	?	·	-19.8%	-22.5%
O=C(Cn1nc(CNc2ccc(Cl)cc2)[n+]2c1CCCCC2)c1ccccc1	-52.5*	8.2µM*	5.17µM*	-5.4%	-12.6%	0.8%
CC1CCC(CN2C(Nc3ccccc3)=NC[C@@H]2C)CC1 (stereo partly specified)	-0.1	?	18.4µM*	10.5%	4.2%	9.2%
O=C(Nc1ccc2nc(-c3ccc(Br)o3)[nH]c2c1)c1ccco1	-17.5	9.2µM*	?	3.2%	-47.1%	-1.1%
CC(C)C(=O)N(Cc1ccccc1)c1ccccn1	?	-11.1%	-15.7%	-1.2%	-15.4%	13.8%
O=C(/C=C/c1c(Cl)nc2ccccn12)N1CCCCC1	-7.1	?	-24.4%	13.1%	-11.1%	-8.3%
CC(Cc1cccc(C(F)(F)F)c1)NCCOC(=O)c1ccccc1 (stereo unspecified)	-22.0	18.4µM*!	?	3.2%	-30.3%	-3.9%
CC(NC(=O)/C(C#N)=C/c1ccco1)c1ccccc1 (stereo unspecified)	-21.2	-22.3%	5.3%	4.6%	-16.1%	-26.9%
O=C(NCCc1csc(-c2ccc(C(F)(F)F)cc2)n1)c1ccccc1Cl	·	?	?	·	-28.4%	0.0%
Cc1ccc2nc(C3CCCN3Cc3nc(CCC(C)C)no3)[nH]c2c1 (stereo unspecified)	4.0	?	?	6.3%	-23.5%	-25.2%
O=C(C[n+]1cccc2cccc(O)c21)c1ccccc1	·	-12.1%	?	·	1.9%	26.9%
CC1CCCC(NC(=O)C2N(CCCN3CCCC3)C(=O)C3C(C(=O)Nc4ccc(Cl)cc4)C4C=CC32O4)C1C (stereo unspecified)	-65.2*	?	-21.6%	-4.6%	0.0%	4.6%
CCOC(=O)c1c(C=O)c2sc(C)cc2n1C	0.4	-12.8%	5.3%	35.3%	10.1%	-4.4%
O=S(=O)(c1ccccc1)N1CCCCC1CCc1ccccc1 (stereo unspecified)	-28.8	13µM*	?	-2.3%	-29.5%	15.7%
COc1cc(/C=C2\C(=O)ON=C2c2ccccc2)cc(OC)c1OC	-116.7*	16.4µM*	?	-1.5%	0.3%	-8.8%
O=C(c1ccc(NS(=O)(=O)c2ccccc2)cc1)N1CCN(Cc2ccc3c(c2)OCO3)CC1	-8.7	?	?	1.2%	-19.0%	-8.5%
O=C(CN1CCc2ccccc2C1)Nc1ccccc1C(=O)NC1CC1	16.7	-28.1%	0.9%	4.7%	-3.0%	-3.4%
CCOC(=O)/C=C/C(=O)Nc1cc(S(=O)(=O)Nc2ccc(OC)cc2)ccc1N1CCOCC1	-107.0*	5.17µM*	5.8µM*	-3.7%	-27.6%	-33.5%
CC(C)CNC(=O)c1cc([N+](=O)[O-])ccc1N1CCCCC1	0.3	23.1µM*	?	-1.7%	0.5%	-1.9%
